Hit rate of the full screen: of about 310,000 compounds, about 14,000 (4.5%) showed an effect of 50% or more. The effect is printed as a negative number. Many of the other results were omitted from the sample, so strong results are more common in it than they were.
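Also: peak tail current of the secondary pulse compared with the same well before compound.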

Chain of human ether-à-go-go-related gene (hERG) potassium channel (Q12809 whole entry, looked up): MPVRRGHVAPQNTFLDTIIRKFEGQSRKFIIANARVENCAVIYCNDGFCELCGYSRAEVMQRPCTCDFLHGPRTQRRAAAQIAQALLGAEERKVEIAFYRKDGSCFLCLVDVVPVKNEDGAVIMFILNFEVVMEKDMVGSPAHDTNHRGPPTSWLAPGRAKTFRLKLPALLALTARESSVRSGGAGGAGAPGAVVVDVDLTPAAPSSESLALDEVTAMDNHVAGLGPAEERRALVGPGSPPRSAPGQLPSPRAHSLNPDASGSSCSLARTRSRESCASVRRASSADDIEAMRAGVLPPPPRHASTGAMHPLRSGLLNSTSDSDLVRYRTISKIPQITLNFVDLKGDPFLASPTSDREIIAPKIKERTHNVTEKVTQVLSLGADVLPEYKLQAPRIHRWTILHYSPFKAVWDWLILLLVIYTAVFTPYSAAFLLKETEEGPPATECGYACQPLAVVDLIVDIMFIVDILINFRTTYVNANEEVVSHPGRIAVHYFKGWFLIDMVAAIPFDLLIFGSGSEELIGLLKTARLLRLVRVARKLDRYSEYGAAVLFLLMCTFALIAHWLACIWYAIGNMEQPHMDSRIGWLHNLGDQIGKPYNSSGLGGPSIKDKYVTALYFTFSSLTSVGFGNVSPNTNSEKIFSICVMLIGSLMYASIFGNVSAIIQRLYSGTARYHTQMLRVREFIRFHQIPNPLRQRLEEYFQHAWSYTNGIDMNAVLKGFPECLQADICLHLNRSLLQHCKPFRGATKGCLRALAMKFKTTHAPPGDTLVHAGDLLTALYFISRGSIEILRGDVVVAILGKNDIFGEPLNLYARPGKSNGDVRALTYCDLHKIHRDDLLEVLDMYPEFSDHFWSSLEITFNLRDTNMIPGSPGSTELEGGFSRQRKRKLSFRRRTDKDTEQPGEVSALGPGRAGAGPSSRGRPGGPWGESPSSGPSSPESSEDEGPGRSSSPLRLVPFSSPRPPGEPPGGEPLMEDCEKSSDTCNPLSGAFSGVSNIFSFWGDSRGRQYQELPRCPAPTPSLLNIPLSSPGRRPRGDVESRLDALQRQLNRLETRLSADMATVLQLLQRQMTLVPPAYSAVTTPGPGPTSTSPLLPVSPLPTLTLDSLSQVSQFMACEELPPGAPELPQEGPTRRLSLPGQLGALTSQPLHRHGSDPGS

This assay addresses human ether-à-go-go-related gene (hERG) potassium channel (human, UniProt Q12809). The assay is described as follows: primary screen, population patch clamp on CHO cells stably expressing hERG; higher = less effect of the substance.
As to `O=C(CNC(=O)OCc1ccccc1)NCC(=O)Nc1ccc(Br)cc1C(=O)c1ccccc1`, the “hERG current change (%, negative = inhibition) at 10uM” value is -56%. Under `CCCn1c(N2CCN(C(=O)NCc3ccccc3)CC2)nc2ccccc21` stands -67.9%; under `COc1cc(OC)c(-c2nc3cnccc3n2C)cc1OC`, 6.5%; under `Cn1c(=O)c2c(nc(NC3CCCCC3)n2Cc2ccccc2)n(C)c1=O`, 14.2%. Under `COc1ccc(NC(=O)Nc2c(C)n(C)n(-c3ccccc3)c2=O)cc1` stands -18.6%; under `O=C(COC(=O)c1ccccc1SCC(=O)N1CCCC1)NC1CCCCC1`, -5.12%. With `COc1ccccc1CNc1ncccn1.O=C(O)C(=O)O` the figure was 23.6%; with `OCCNC(=S)Nc1ccc2c(c1)OCCO2`, 9.32%. Consider `CC(Oc1ccccc1)C(=O)N1CCC2(CC1)Oc1ccc(F)cc1C(=O)C21CC(c2cccnc2)=NO1` (centres unmarked), for which the “hERG current change (%, negative = inhibition) at 10uM” value is listed as -20.5%. With `Cc1cc(N=NC(=O)c2ccccc2)ccc1O` the figure was 4.74%. With `CCOC(=O)c1cnc2ccc(OCC)cc2c1NCCCN1CCOCC1.Cl`, the “hERG current change (%, negative = inhibition) at 10uM” value is recorded as -75.6%. `CCOC(=O)N1CCN(C(=O)c2ccc3nc(N4CCCCC4)sc3c2)CC1`: the “hERG current change (%, negative = inhibition) at 10uM” value is on record as -15.7%. Take `COC(CNC(=O)c1ccc2c(c1)ncn2C1CCCCCC1)OC`: the “hERG current change (%, negative = inhibition) at 10uM” value is recorded as 4.09%. With `CCOC(=O)CCNC(C)C1COc2ccccc2O1.O=C(O)C(=O)O` (centres unmarked) the figure was 1.93%; with `C=CCn1c(SCC(=O)NCC(c2ccccc2)N(C)C)nnc1C1CCCCC1` (centres unmarked), 8.62%. With `Cc1ccccc1-c1nc(CN2CCC(C(=O)NC3CC3)CC2)c(C)o1` the figure was -33%.

For the compound `O=C(CN1C(=O)NC2(CCCCCC2)C1=O)Nc1ccc(S(=O)(=O)N2CCOCC2)cc1`, the “hERG current change (%, negative = inhibition) at 10uM” value was 9.75%.

Regarding `CCCCN(CC)CCCNC(=O)c1cc2cc3ccc(OC)cc3nc2o1`, the “hERG current change (%, negative = inhibition) at 10uM” value is -64.5%. With `CCOC(=O)c1ccc(NC(=S)N(CCN2CCCCCC2)Cc2cccs2)cc1` the figure was -11.6%; with `COc1ccccc1NC(=O)CSc1ccc2nnc(-c3cccnc3)n2n1`, -57%. With `Cc1cccc(OCCC(=O)Nc2cc(S(=O)(=O)N3CCCCC3)ccc2N2CCOCC2)c1` the figure was 6.71%; with `CC1CCC(CN2CCN=C2Nc2ccccc2)CC1` (centres unmarked), -14.7%. In the case of `CCN1C(=O)/C(=C/N(C)c2ccccc2)OC1=S`, the “hERG current change (%, negative = inhibition) at 10uM” value is on record as -8.25%. With `Cc1cc(O)c(C(C)C)cc1NC(=O)c1cccc(Cl)c1` the figure was -13.4%; with `CCCC(=O)C1=C(O)C(C(=O)OC)C(C)(C)CC1=N` (centres unmarked), 19.9%. With `COc1ccc(C2c3ccc(O)cc3Oc3ncn(Cc4ccccc4)c(=N)c32)cc1OC` (centres unmarked) the figure was -51.7%; with `CCOC(=O)c1sc(NC(=O)CCCn2nc([N+](=O)[O-])c(Cl)c2C)c(C(=O)OCC)c1C`, -3.72%; with `O=[N+]([O-])c1cc(Br)c(O)c(/C=N/Nc2nnnn2-c2cccc3ccccc23)c1`, 0.778%. Under `O=C(CN1CCCCC1)Nc1cccc(Oc2ccccc2)c1` stands -50.7%; under `CC(Oc1ccc(Cl)cc1)c1ccnn1S(=O)(=O)c1ccccc1` (centres unmarked), 5.02%; under `CCN1C(=O)c2cccc3c(S(=O)(=O)N4CCC(C)CC4)ccc1c23`, -16.8%. On to `Cc1ccc(C(=O)N/C(=C\c2ccco2)C(=O)NCCCn2ccnc2)cc1C`, for which the “hERG current change (%, negative = inhibition) at 10uM” value is -39.8%. Under `COc1ccccc1NC(=O)CNc1ccc(F)c(Cl)c1` stands -11.7%. As to `COc1cc(CN2CCCCCC2)c([N+](=O)[O-])cc1OC`, the “hERG current change (%, negative = inhibition) at 10uM” value amounted to 3.94%. Under `COc1ccccc1NC(=O)N(CCN1CCOCC1)Cc1cc2cc(C)cc(C)c2[nH]c1=O` stands -33.2%; under `COc1cccc(OCC(O)CN2CCN(c3ccccn3)CC2)c1.Cl` (centres unmarked), -12.7%; under `O=c1[nH]c(O)c(C=NC2CCN(Cc3ccccc3)CC2)c(=O)[nH]1`, -31.6%.

Consider `CSc1ccc(CN2CCC(N3CC(C)OC(C)C3)CC2)cc1.O=C(O)C(=O)O` (centres unmarked), for which the “hERG current change (%, negative = inhibition) at 10uM” value worked out at -20.5%. Under `CCn1nc(C)c(CNC(=O)CC2C(=O)NCCN2Cc2ccc(C)o2)c1C` (centres unmarked) stands -68.4%; under `Cc1cccc(C(=O)NC2CC3CCCC(C2)N3S(=O)(=O)c2ccccc2)c1` (centres unmarked), -77.2%.

As to `CCNC(=S)NNC(=O)CCn1cc(C)cn1`, the “hERG current change (%, negative = inhibition) at 10uM” value is 20.7%. Consider `CCCC(c1nnnn1CS(=O)(=O)c1ccc(C)cc1)N1CCN(C2CCCC2)CC1.Cl` (centres unmarked), for which the “hERG current change (%, negative = inhibition) at 10uM” value came out at -37.5%.

For the compound `COc1ccc(N(CC(=O)N2CCN(Cc3ccccc3)CC2)S(C)(=O)=O)cc1`, the “hERG current change (%, negative = inhibition) at 10uM” value is on record as -3%. Take `CCN(CC(=O)NCc1ccc(Cl)cc1)C(=O)/C=C/c1cc(OC)c(OC)c(OC)c1`: the “hERG current change (%, negative = inhibition) at 10uM” value was determined as 3.83%. With `COc1ccc(C)cc1-n1nnnc1SCc1cn2ccsc2n1`, the “hERG current change (%, negative = inhibition) at 10uM” value was -28.7%. With `CC1CCN(c2oc(-c3ccccc3F)nc2C#N)CC1` the figure was -10.7%; with `CCOc1ccc(NS(=O)(=O)c2ccc(C(=O)N3CCCCC3)cc2)cc1`, -9.46%; with `COc1ccc(C)cc1S(=O)(=O)NCC(c1ccc2c(c1)OCO2)N1CCOCC1` (centres unmarked), -13.6%. In the case of `COc1cccc(CC2(CO)CCN(Cc3ccc4cccc(F)c4n3)CC2)c1`, the “hERG current change (%, negative = inhibition) at 10uM” value is listed as -64.4%. With `Cc1c(Cl)cccc1NC(=S)N1CCN(c2ccc([N+](=O)[O-])cn2)CC1` the figure was 2.33%.
